Screening data deposited in PubChem by National Center for Advancing Translational Sciences (NCATS).
This is a sample that favours compounds with a hit; in the whole collection about 7.8% have one here.
Luciferase inh: firefly luciferase inhibition | P08659 | Potency, µM (series often up to 57.1 µM), usual class: inhibitors | AID 411 | purified firefly luciferase, luminescence, 8 min | hit rate 2.2% among 72,000; further: nearly all actives have a fitted effect of over 40% in size
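Compounds were tested as concentration series (qHTS) against purified P. pyralis luciferase with luciferin and 10 uM ATP in 50 mM imidazole pH 7.2, 50 mM KCl, 7 mM MgCl2, 0.01% Tween 20, 0.05% BSA. Luminescence was read after 8 min at ambient temperature.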
TSHR agonist: agonists of human thyroid stimulating hormone receptor; P16473; HEK293-CNG-TSHR cells (CNG channel as cAMP sensor), membrane potential dye, cAMP; Potency, µM (titrated, usually from 57.1 µM), actives largely listed as activators; hit rate 0.48% among 73,000; active means well fitted activation curve with a large enough effect in the main read-out, with a control signal flat, not every such curve was filed as active; inconclusive means small, poorly fitted or top-dose-only effect, or a change in a side signal; inactive means no such curve, though single readings can be large or run the other way; reference of the percent scale not stated here;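 further: the control signal comes from parental cells without the receptor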
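HEK 293 cells stably expressing TSHR and a modified CNG channel, with CNG-only parental cells as counterscreen, were preloaded 60 min at room temperature with membrane potential dye containing 100 uM RO 20-1724. Compound exposure was 30 min, and depolarization was read as fluorescence at 590 nm.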
HEK293 cAMP ctrl: raises cAMP in parental HEK293 cells, TSHR agonist counter-screen | AID 938 | Potency, µM (doses to about 57.1 µM), most hits filed as activators | parental HEK293 CNG cAMP sensor, membrane potential fluorescence | hit rate 2.5% among 73,000; further: nearly all actives have a fitted effect of over 55% in size
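Counterscreen for endogenous-receptor signalling: CNG-channel HEK 293 cells report cAMP rise by membrane depolarization. After 60 min dye equilibration with 100 uM RO 20-1724, compounds incubated 30 min before bottom-read fluorescence at 590 nm.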
ALOX15 inhib: blocks human 15-lipoxygenase activity; purified 15hLO-1, xylenol orange hydroperoxide absorbance; Potency, µM (doses to about 57.1 µM), actives largely listed as inhibitors; AID 887; hit rate 1.4% among 74,000; further: nearly all actives have a fitted effect of over 55% in size
Target sequence (P16050 whole entry, looked up): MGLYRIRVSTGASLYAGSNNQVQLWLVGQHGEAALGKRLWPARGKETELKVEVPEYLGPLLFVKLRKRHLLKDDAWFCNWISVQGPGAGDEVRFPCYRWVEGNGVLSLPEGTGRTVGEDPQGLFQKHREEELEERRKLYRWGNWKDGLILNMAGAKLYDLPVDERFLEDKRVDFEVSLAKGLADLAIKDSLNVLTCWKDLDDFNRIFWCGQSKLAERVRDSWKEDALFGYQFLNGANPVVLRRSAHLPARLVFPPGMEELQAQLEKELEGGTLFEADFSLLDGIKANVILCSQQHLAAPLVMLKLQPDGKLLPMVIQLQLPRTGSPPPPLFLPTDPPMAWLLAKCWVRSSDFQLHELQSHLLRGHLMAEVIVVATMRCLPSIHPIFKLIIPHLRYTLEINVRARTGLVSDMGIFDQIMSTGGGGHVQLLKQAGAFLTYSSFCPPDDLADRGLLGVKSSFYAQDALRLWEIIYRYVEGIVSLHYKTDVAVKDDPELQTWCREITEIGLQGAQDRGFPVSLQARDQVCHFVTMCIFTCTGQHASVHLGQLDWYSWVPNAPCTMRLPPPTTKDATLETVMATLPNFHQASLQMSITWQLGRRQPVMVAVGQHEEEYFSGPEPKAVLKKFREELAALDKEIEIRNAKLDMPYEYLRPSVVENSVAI
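Purified human 15hLO-1 (40 nM final) in 25 mM Hepes pH 7.5, 0.01% Triton X-100 was preincubated with compound 15 min at room temperature, then reacted 6 min with 50 uM arachidonic acid; hydroperoxide detected by Fe-XO, 573/405 nm absorbance ratio.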
Bst PK mod: alters activity of Bacillus stearothermophilus pyruvate kinase. purified pyruvate kinase, luminescence ATP production; ribose 5-phosphate activator present at AC10. hit rate 1.2% among 51,000. Potency, µM; in the data active means potency below about 11 µM; inconclusive means mostly about 12 µM to 25 µM;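 the screen sought inhibitors and activators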
Tau fil binding: tau filament binding; P10636; recombinant tau filaments, thioflavin S fluorescence, 15 h; filaments grown with octadecylsulfate alongside compound; Potency, µM (series often up to 57.1 µM); hit rate 2% among 71,000; AID 596;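 further: actives lower thioflavin S fluorescence by blocking filaments or displacing dye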
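Thioflavine S fluorescence (ex 450, em 510 nm) reports filaments formed from 1 uM human tau plus 30 uM ODS over 15 h at 37 C (10 mM HEPES pH 7.4, 100 mM NaCl, 5 mM DTT); compounds displacing dye or blocking filaments lower signal.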
Each line names hits and unclear results; the compound was inactive in the other large screens; ! = repeats disagree. Unless noted, the call rests on the fitted dose curve; in most records, active means well fitted curve in the direction sought with a large enough effect; inconclusive means small, poorly fitted or top-dose-only effect, or another doubt; inactive means no such curve, though single readings can be large; an effect the other way counts as inactive or inconclusive.

COc1cccc(C2NC(C(=O)O)CCC2C)c1 (stereo not drawn)	none (no result: Luciferase inh, Bst PK mod, Tau fil binding)
COc1ccccc1CN(Cc1cc2cc(C)ccc2[nH]c1=O)Cc1nnnn1CC1CCCO1 (stereo not drawn)	TSHR agonist inconclusive, HEK293 cAMP ctrl inconclusive, ALOX15 inhib inconclusive
CS(=O)(=O)OCCCCOS(C)(=O)=O	ALOX15 inhib inconclusive (no result: Luciferase inh, Bst PK mod)
CCNc1nc(NCC)n2c(SCc3nc4ccccc4c(=O)[nH]3)nnc2n1	Bst PK mod 7
N[C@H](CS(=O)O)C(=O)O	TSHR agonist inconclusive, HEK293 cAMP ctrl inconclusive (no result: ALOX15 inhib, Bst PK mod)
Cc1csc(SCC(=O)c2cc(C)n(Cc3cccs3)c2C)n1	Luciferase inh 4µM, TSHR agonist inconclusive, HEK293 cAMP ctrl 16µM, Bst PK mod 3.2
Cc1cc(-c2nnc(-c3cc4ccccc4oc3=O)o2)c(C)n1-c1ccccc1	TSHR agonist inconclusive, Tau fil binding 3.16µM
CC(=O)Nc1ccccc1OCC(=O)c1cc(C)n(Cc2cccs2)c1C	TSHR agonist inconclusive, HEK293 cAMP ctrl 10µM
NC[C@H](O)C1CCCCCCC1	none (no result: Bst PK mod)
CO[C@@H]1COC(=O)[C@H]2CCCN2C(=O)[C@@H](C)COC(=O)[C@H](COCc2ccccc2)NC(=O)C/C=C\[C@H]1C	none (no result: Bst PK mod, Tau fil binding)
COc1ccc2cc(CN(Cc3ccco3)C(c3nnnn3C3CCCCC3)C(C)C)c(=O)[nH]c2c1 (stereo not drawn)	TSHR agonist inconclusive, HEK293 cAMP ctrl inconclusive
O=C(c1n[nH]c2ccccc12)N1CCN(S(=O)(=O)c2ccc3ccccc3c2)CC1	Bst PK mod 9.2 (no result: TSHR agonist)
CN1CCN(c2ncc3nc(-c4cc(F)cc(F)c4)c(=O)n(C)c3n2)CC1	none (no result: Bst PK mod)
Cc1c(Br)cc(C(=O)NCc2ccco2)c(C)c1C	TSHR agonist inconclusive, HEK293 cAMP ctrl inconclusive, ALOX15 inhib inconclusive
CC(=O)c1c(C)[nH]c(C(=O)Nc2ccc3c(c2)OCCO3)c1C	Luciferase inh 13µM
CN(C)c1ncc2nc(-c3ccccc3)c(=O)n(Cc3ccc(F)cc3)c2n1	TSHR agonist inconclusive, HEK293 cAMP ctrl 5.01µM (no result: Bst PK mod)
COc1ccc(C(=O)N2CCC3(CC2)CN(c2ccc(-c4ccccc4)cc2)C3)cc1	TSHR agonist inconclusive, HEK293 cAMP ctrl inconclusive (no result: Bst PK mod)
CC1CCCC(C)N1C(=O)c1cc(-c2ccc(Cl)c(Cl)c2)on1 (stereo not drawn)	Bst PK mod 7.7
CCOC(=O)c1oc2ccc(Br)cc2c1NC(=O)CN1CCN(C)CC1	none (no result: Bst PK mod)
COc1ccc(-n2cnnc2SCC(=O)c2cc(C)n(Cc3cccs3)c2C)cc1	TSHR agonist inconclusive, HEK293 cAMP ctrl 25µM
CCC(c1nnnn1C1CCCCC1)N1CCN(C2CCCC2)CC1 (stereo not drawn)	TSHR agonist inconclusive, HEK293 cAMP ctrl 5.01µM
Clc1ccc2c(c1)N=C(N1CCNCC1)c1ccccc1N2	Tau fil binding 40µM (no result: Bst PK mod)
Cc1ccc(CSc2nnc(-c3cccs3)n2C)cc1	none
Cc1ccc(-c2noc(-c3ccccc3C(=O)N3CCCC3)n2)cc1	none (no result: Bst PK mod)
COc1ccc(-c2csc(/C(C#N)=C(\O)CSc3nccn3C)n2)cc1OC	none
O=C(Nc1ccc(N2CCCC2)c(Cl)c1)c1ccc(Br)o1	Luciferase inh inconclusive, Tau fil binding 4µM (no result: Bst PK mod)
CN(C)c1ccc(N=NS(=O)(=O)O)cc1	TSHR agonist inconclusive, HEK293 cAMP ctrl 10µM, ALOX15 inhib inconclusive (no result: Luciferase inh, Bst PK mod)
Cc1onc(-c2ccccc2Cl)c1C(=O)Nc1ccc(OCC(=O)N2CCOCC2)cc1	TSHR agonist inconclusive, HEK293 cAMP ctrl 3.98µM (no result: Bst PK mod)
COCCn1nnnc1CN(Cc1cc2cc(OC)c(OC)cc2[nH]c1=O)C1CCCC1	ALOX15 inhib inconclusive
COc1ccc2[nH]c(=O)c(CN(Cc3ccco3)Cc3nnnn3Cc3ccccc3)cc2c1	ALOX15 inhib inconclusive (no result: Bst PK mod)
O=C1c2ccccc2C(=O)C1c1ccncc1	Luciferase inh 7.94µM (no result: Bst PK mod)
Cc1nc(-c2ccccc2)sc1C(N)=O	none (no result: Bst PK mod)
CC(=O)O[C@H]1CC[C@@]2(C)[C@@H](CC[C@@]3(C)[C@H]2C(=O)C=C2[C@H]4C[C@](C)(C(=O)OCCN5CCCCC5)CC[C@]4(C)CC[C@@]23C)C1(C)C	none (no result: ALOX15 inhib, Bst PK mod)
COC(=O)C1(Cc2ccccc2)C=C2C(=C(c3ccccc3)C(=O)C2C)CN1 (stereo not drawn)	TSHR agonist inconclusive, HEK293 cAMP ctrl 32µM (no result: Luciferase inh, ALOX15 inhib, Bst PK mod)
